Screening data (PubChem BioAssay)
KinaseGlo FLuc – blocks Kinase-Glo luciferase, a counter-screen artifact; Q27757; Kinase-Glo luciferase, ATP luminescence, 8 min; Potency, µM (titrated, usually from 38.3 µM), inactives show at the highest dose activity change, negative = inhibition, usual class: inhibitors; hit rate 0.28% among 200,000; AID 1379; note: % is set by controls: 0 for no effect and ±100 for the full control effect; nearly all actives have a fitted effect of over 60% in size
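Kinase-Glo luciferase light output from ATP and luciferin was measured with 10 uM ATP, within the enzyme's linear range. Buffer: 50 mM imidazole pH 7.2, 50 mM KCl, 7 mM MgCl2, 0.01% Tween 20, 0.05% BSA; luminescence read after 8 min at ambient temperature.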
FLuc counter – firefly luciferase modulation, counter-screen for miR-21 project; hit rate 6.9% among 360,000; P08659; Potency, µM (titrated, usually from 57.5 µM), for the others: top-dose activity change, negative = inhibition, hits mostly inhibitors; purified FLuc, Km substrates, luminescence inhibition; AID 588342;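 note: plate controls were vehicle for no effect and reference inhibitor for full effect; nearly all actives have a fitted effect of over 55% in size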
Target sequence (P08659 whole entry, looked up): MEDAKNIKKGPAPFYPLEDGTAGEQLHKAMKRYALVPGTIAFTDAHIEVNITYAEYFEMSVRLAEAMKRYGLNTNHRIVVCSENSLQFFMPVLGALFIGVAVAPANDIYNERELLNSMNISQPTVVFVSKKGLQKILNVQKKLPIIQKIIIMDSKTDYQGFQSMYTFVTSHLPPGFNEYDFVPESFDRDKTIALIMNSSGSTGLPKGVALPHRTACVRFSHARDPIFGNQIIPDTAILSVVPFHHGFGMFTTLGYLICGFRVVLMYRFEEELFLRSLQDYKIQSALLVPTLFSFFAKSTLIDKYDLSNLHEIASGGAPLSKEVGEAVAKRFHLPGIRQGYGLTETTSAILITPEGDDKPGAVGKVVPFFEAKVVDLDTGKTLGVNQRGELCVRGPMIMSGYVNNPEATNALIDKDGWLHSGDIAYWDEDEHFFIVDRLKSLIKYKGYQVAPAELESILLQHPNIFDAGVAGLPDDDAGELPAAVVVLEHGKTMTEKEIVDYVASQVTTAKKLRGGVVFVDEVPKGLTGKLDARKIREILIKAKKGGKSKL
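Purified P. pyralis luciferase (10nM final) with 10uM D-luciferin and 10uM ATP (Km levels) in 50mM Tris acetate pH 7.5, 10mM Mg acetate, 0.01% Tween-20, 0.05% BSA; qHTS 6-point titration, ~60 µM downward; luminescence read.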
Rab9 promoter act – Rab9 promoter activation; Huh7 Rab9 promoter-luciferase reporter, luminescence, 24 h; Potency, µM (top dose mostly 9.22 µM), without a hit: top-dose activation, negative = inhibition, actives largely listed as activators; hit rate 2.8% among 320,000; AID 485297; note: % of control where 0% means no effect; nearly all actives have a fitted effect of over 60% in size
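Measured in stably transfected Huh7 cells bearing a Rab9 promoter–luciferase construct: 24 h compound treatment at 37 °C, followed by luminescence detection.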
NPC1 promoter act – activates the NPC1 promoter | Huh7 NPC1 promoter luciferase reporter, 24 h | Potency, µM (titrated, usually from 9.22 µM), without a hit: at the highest dose activation, hits mostly activators | hit rate 2.4% among 320,000; note: % of control where 0% means no effect; nearly all actives have a fitted effect of over 60% in size
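Stably transfected Huh7 (NPC1 promoter→luciferase), 1500 cells/well in Opti-MEM + 10% FBS, 2 h settle, then compound 24 h at 37 °C. Luminescence after 10 min with Amplite reagent.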
SMN2 splice up – enhancers of SMN2 splice variant expression; HEK293 SMN2-luciferase splicing reporter, luminescence, 30-36 h; Potency, µM (titrated, usually from 46.1 µM), for the others: at the top dose activity change, positive = activation, usual class: activators; hit rate 2.8% among 210,000; note: % of control where 0% means no effect; nearly all actives have a fitted effect of over 55% in size
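HEK293 cells carry an SMN2 minigene-luciferase reporter in which exon 7 inclusion puts luciferase in frame. Cells were seeded at 2000 cells/well, attached for 10-12 hours, then exposed to compounds for 30-36 hours at 37C before ONE-Glo luminescence.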
ELG1 genotox – inducers of genotoxicity in HEK293T ELG1-luciferase cells | HEK293T ELG1-luciferase reporter, luminescence, 16 h | Potency, µM (highest dose often 46 µM), for the others: top-dose activity change, positive = activation, most hits filed as activators | hit rate 1.3% among 330,000 | AID 504466; note: % of control where 0% means no effect; nearly all actives have a fitted effect of over 60% in size
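HEK293T cells expressing luciferase-tagged ELG1 were treated with compound or DMSO for 16 hr at 37°C. Luciferase activity was then read after 30 min with ONE-Glo at room temperature; rising signal flags genetic stress.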
* hit, by the source's call; ? = inconclusive; nt = no result given; [ ] = dose if it differs, or a comment. A selection: hits, their analogues and other compounds. The true share with any hit is near 7.5%. Calls come from the whole dose curve; as a rule, active = well fitted curve in the direction sought with a large enough effect; inconclusive = small, poorly fitted or top-dose-only effect, or another doubt; inactive = no such curve, though single readings can be large; an effect the other way counts as inactive or inconclusive. Potency is the fitted concentration of half-maximal effect.

SMILES	KinaseGlo FLuc	FLuc counter	Rab9 promoter act	NPC1 promoter act	SMN2 splice up	ELG1 genotox
COc1ccc(-c2noc(CSc3nc(N)cc(=O)[nH]3)n2)cc1	nt	21µM*	-2%	4%	nt	0%
CCOc1ccc(NC(=O)CCC(=O)NNC(=O)c2ccc(Br)o2)cc1	nt	-7%	-2%	0%	nt	4%
c1ccc(-c2cccc(-c3ccccc3)n2)cc1	nt	12µM*	?	23%	nt	5%
O=C1C(Cl)=C(NCC2CCCO2)C(=O)N1CCc1ccccc1 (stereo unspecified)	0%	15µM*	?	?	13µM*	?
O=c1oc2ccccc2c(O)c1C=Nc1cccnc1	-7%	9.5µM*	-12%	-7%	-2%	-8%
CCOC(=O)c1sc(-c2ccc(OC)cc2)cc1NC(C)=O	-1%	-15%	22%	26%	16µM*	4%
C/C(=N\NC(=O)CNC(=O)c1ccc2c(c1)OCCO2)c1ccco1	nt	-14%	1%	3%	nt	1%
Cc1ccc(C(=O)NNC(=O)c2nn(-c3ccc(F)cc3)ccc2=O)cc1	nt	15µM*	-6%	-1%	nt	1%
Cc1c(/C(O)=C2/C(=O)C(=O)N(CCN3CCOCC3)C2c2ccccn2)cnn1-c1ccccc1 (stereo unspecified)	-1%	17µM*	-17%	-10%	-27%	?
CSc1cccc(NC(=O)c2ccccn2)c1	-11%	11µM*	4µM*	?	?	?
CCn1cc(C2=NC(C(C)C)CO2)c2ccccc21 (stereo unspecified)	0%	-14%	-1%	-3%	15%	?
O=c1oc2ccccc2c(O)c1/C=N/c1ncccn1	?	?	3%	2%	-27%	5%
O=C(O)c1ccc(-c2nnn(Cc3cccc(C(F)(F)F)c3)n2)cc1	nt	2%	0%	2%	nt	1%
O=C(c1ccc2c(c1)OCO2)N1CCCC1	-2%	-8%	6%	2%	-2%	-1%
CC(=O)c1cccc(OCc2cc(C(=O)N3CC4C[C@@H]5CC3C[C@H](C4)C5)no2)c1	nt	?	-4%	-4%	nt	5%
O=C(Cn1nc2ccccc2n1)N/N=C/c1cc(Cl)cc([N+](=O)[O-])c1O	-3%	?	-3%	-1%	-23%	6%
COc1ccc(CNC(=O)C[C@H]2C[C@H](C(=O)N(C(C)C)C(C)C)[C@@]3(C)c4[nH]c5cc(-c6ccco6)ccc5c4CCN3C2=O)cc1OC	nt	nt	nt	nt	nt	-8%
CC(N=Cc1c(O)c2ccccc2oc1=O)C(=O)O (stereo unspecified)	-5%	-14%	-8%	-5%	-8%	-4%
Cc1nc(NC(=O)CCN2C(=O)C3CC=CCC3C2=O)sc1C (stereo unspecified)	nt	0%	12%	5%	nt	14%
O=C(CSc1nnc(-c2ccccc2Cl)o1)Nc1ccccn1	2%	-16%	0.56µM*	?	nt	?
COc1cc(C=C(c2nc3ccccc3s2)c2nc3ccccc3s2)cc(OC)c1O	2%	15µM*	-4%	2%	-16%	-2%
Cc1ccc2nc(NC(=O)c3ccccn3)sc2c1	nt	0.17µM*	?	?	nt	0.16µM*
COc1ccc(NC(=O)c2nnn(CC(=O)Nc3ccc4c(c3)OCO4)c2N)cc1OC	nt	-5%	-4%	-5%	nt	0%[9.26 µM]
CCOc1ccc(N(CC(=O)NCc2ccc(OC)cc2)S(C)(=O)=O)cc1	nt	?	?	?	nt	29%
c1csc(C2=NNC(=NC3CCCCC3)SC2)c1	-11%	4.8µM*	1µM*	1.3µM*	13µM*	?
O=C(CSc1nnc2ccccn12)Nc1ncc(Cl)cc1Cl	-2%	?	?	20%	?	18µM*
COc1ccc(C(=O)NNC(=S)NC(=O)c2cc(-c3ccccc3)nc3ccccc23)cc1	-2%	12µM*	3%	-1%	-14%	-5%
